The test system of assay [1] is Plasmodium falciparum Sir2 (PF13_0152, Sir2A). Description: pfSir2 binders on small-molecule microarrays, primary screen, biochemical, small-molecule microarray, 635 nm fluorescence (AID 1098).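 Also: score merges spot fluorescence intensity with its signal-to-noise ratio.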 The following applies: small-molecule microarray binding, fluorescence 635 nm; higher = more signal.
A short description of assay [2]: small-molecule microarray binders of probe aDKK1, primary screen, biochemical, biotinylated probe, 635/667 nm fluorescence (AID 1099).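 Also: score merges 667nm spot fluorescence with signal to noise across triplicate slides.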 The following applies: higher = more signal; small-molecule microarray, probe aDKK1, fluorescence unless noted.
The nature of assay [3]: small-molecule microarray binders of probe aCHRDL2, primary screen, biochemical, biotinylated probe, 635/667 nm fluorescence (AID 1100). To be noted: higher = more signal; small-molecule microarray, probe aCHRDL2, fluorescence unless noted.
A short description of assay [4]: splicing luciferase reporter signal modulators, primary screen, spliceosome inhibition project, cell-based, HEK293, splice +/- reporter (AID 1101).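 Also: HEK293 cells carrying a splicing-competent luciferase reporter gene; test concentration not given here.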 The following applies: luminescence, 24 h; higher = more signal, called active from +8 up or from −8 down unless noted. (In a reporter assay the amount or activity of a reporter protein is the signal.)
Assay [5] has as its target Fibroblast growth factor 10 (Homo sapiens) (UniProt O15520). As to the kind of experiment: FGF10 binders on small-molecule microarrays, primary screen, biochemical, small-molecule microarray, 635 nm fluorescence (AID 1102). To be noted: FGF10 binding, fluorescence 635 nm, higher = more signal.
Assay [6] concerns glycogen synthase kinase-3 (GSK3A per assay name; protocol says GSK3B). As to the kind of experiment: GSK3 binders on small-molecule microarrays, primary screen, biochemical, small-molecule microarray, 635 nm fluorescence, GSK3A (AID 1103). Also: the record names both GSK3A and GSK3B. To be noted: small-molecule microarray binding, fluorescence 635 nm; higher = more signal.
The target of assay [7] is Epidermal growth factor receptor (Homo sapiens) (UniProt P00533). Description: EGFR binders on small-molecule microarrays, primary screen, biochemical, small-molecule microarray, 635 nm fluorescence (AID 1104).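 Also: score merges 667 nm emission intensity with spot signal to noise over triplicate slides.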 To be noted: EGFR binding, higher = more signal.
Chain of Epidermal growth factor receptor (Homo sapiens) (P00533 whole entry, looked up): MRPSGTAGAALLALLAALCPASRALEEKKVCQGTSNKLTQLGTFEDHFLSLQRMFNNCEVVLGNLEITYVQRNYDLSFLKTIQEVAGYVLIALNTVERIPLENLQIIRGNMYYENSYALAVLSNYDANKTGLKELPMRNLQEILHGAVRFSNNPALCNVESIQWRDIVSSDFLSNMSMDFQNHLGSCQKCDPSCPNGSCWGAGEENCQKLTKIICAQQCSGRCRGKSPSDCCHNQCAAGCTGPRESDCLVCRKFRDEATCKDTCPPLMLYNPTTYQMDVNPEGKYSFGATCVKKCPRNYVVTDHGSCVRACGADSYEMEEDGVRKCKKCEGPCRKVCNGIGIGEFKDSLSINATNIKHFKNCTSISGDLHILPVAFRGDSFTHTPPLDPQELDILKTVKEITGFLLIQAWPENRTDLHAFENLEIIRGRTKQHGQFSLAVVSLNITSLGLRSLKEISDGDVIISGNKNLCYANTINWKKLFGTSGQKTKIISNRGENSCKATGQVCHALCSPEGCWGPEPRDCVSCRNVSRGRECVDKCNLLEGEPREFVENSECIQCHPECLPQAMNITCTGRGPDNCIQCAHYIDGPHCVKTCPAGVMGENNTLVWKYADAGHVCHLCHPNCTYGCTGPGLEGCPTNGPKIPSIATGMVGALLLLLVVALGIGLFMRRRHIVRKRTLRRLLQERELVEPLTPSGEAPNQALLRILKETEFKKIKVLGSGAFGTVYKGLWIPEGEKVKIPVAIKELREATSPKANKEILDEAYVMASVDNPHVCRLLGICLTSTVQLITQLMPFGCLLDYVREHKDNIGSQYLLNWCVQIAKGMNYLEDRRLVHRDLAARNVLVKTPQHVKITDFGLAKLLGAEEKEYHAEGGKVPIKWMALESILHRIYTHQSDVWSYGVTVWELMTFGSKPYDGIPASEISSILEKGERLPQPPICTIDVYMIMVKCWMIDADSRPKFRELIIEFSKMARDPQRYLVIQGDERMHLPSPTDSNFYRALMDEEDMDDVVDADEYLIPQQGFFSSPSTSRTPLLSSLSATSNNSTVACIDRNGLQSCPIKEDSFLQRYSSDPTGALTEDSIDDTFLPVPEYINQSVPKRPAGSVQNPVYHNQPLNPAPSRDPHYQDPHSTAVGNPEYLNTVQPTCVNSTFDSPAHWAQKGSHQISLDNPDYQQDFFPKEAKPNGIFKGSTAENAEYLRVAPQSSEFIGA
In assay [8] the target is Follistatin-related protein 3 (Homo sapiens) (UniProt O95633). Description: FSTL3 binders on small-molecule microarrays, primary screen, biochemical, small-molecule microarray, 635 nm fluorescence (AID 1105).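 Also: score merges emission near 667 nm and signal to noise per printed spot across three slides.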 To be noted: FSTL3 binding, higher = more signal.
Chain of Follistatin-related protein 3 (Homo sapiens) (O95633 whole entry, looked up): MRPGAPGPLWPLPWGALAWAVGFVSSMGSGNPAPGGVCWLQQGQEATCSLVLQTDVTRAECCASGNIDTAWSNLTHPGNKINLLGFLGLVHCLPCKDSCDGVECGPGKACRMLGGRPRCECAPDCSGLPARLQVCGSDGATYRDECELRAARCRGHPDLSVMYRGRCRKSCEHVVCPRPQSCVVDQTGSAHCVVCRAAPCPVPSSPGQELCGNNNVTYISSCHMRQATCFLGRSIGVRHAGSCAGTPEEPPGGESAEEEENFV
The target of assay [9] is Dickkopf-related protein 1 (Homo sapiens) (UniProt O94907). As to the kind of experiment: DKK1 binders on small-molecule microarrays, primary screen, biochemical, small-molecule microarray, 635 nm fluorescence scan (AID 1106).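 Also: score merges emission near 667 nm with signal to noise over three replicate slides.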 The following applies: DKK1 binding, higher = more signal.
Chain of Dickkopf-related protein 1 (Homo sapiens) (O94907 whole entry, looked up): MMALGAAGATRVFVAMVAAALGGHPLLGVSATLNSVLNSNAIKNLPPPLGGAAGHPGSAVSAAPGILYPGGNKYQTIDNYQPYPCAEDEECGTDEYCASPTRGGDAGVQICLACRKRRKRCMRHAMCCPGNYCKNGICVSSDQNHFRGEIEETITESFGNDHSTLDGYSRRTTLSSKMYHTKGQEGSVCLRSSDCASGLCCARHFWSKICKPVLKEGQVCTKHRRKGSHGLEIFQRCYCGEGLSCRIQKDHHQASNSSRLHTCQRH
The subject of assay [10] is Inhibin beta A chain (activin A). Description: INHBA (activin A) binders on microarrays, primary screen, biochemical, small-molecule microarray, 635 nm fluorescence scan (AID 1107).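 Also: mouse activin A protein probed at 4.33 µg/mL on printed slides; score merges bound-protein fluorescence near 667 nm with spot signal-to-noise.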 The following applies: small-molecule microarray binding, higher = more signal.
Assay [11] has as its system Human papillomavirus type 1a protein E7 (residues 44-93). As to the kind of experiment: HPV1a E7 fragment binders on microarrays, primary screen, biochemical, small-molecule microarray, residues 44-93, 635 nm fluorescence (AID 1108).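 Also: E7 fragment applied at 1 µg/mL in TBST for 1 h at 4 C; score combines spot fluorescence with its signal to noise ratio.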 To be noted: small-molecule microarray binding, fluorescence 635 nm; higher = more signal.
The nature of assay [12]: modulators of HCV replicon luciferase signal, primary screen, HCV replication inhibitor project, Huh7 cells, luciferase reporter (AID 1109).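 Also: huh7 hepatoma cells harbouring a luciferase neomycin HCV replicon reporter; luciferase luminescence as measure of HCV replicon replication; test concentration not given here.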 The following applies: 48 h, higher = more signal.
Assay [13] concerns the target Left-right determination factor 2 (Homo sapiens) (UniProt O00292). As to the kind of experiment: LEFTY2 binders on small-molecule microarrays, primary screen, biochemical, small-molecule microarray, 635 nm fluorescence scan (AID 1110). The following applies: LEFTY2 binding, higher = more signal.
In assay [14] the target is Calmodulin-1 (Homo sapiens) (UniProt P0DP23). As to the kind of experiment: CALM1 binders on microarrays, EGTA buffer, profiling panel, biochemical, small-molecule microarray, Cy5-labelled CALM1 (AID 1111).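 Also: labelled calmodulin applied in Tris saline Tween buffer holding calcium plus EGTA and DTT.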 The following applies: Cy5-CALM1 binding fluorescence, higher = more signal.
Assay [15] shares this target. As to the kind of experiment: calcium-bound CALM1 binders on microarrays, profiling panel, artefact control for SMM control-protein annotation, biochemical, small-molecule microarray, Cy5-labelled CALM1, plus calcium (AID 1112).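 Also: score merges spot fluorescence with signal to noise from triplicate slides.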 To be noted: Cy5-CALM1 binding fluorescence, higher = more signal.
A short description of assay [16]: small-molecule microarray binders of probe aWnt5a, primary screen, biochemical, biotinylated probe, 635/667 nm fluorescence (AID 1113).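 Also: score merges 667 nm fluorescence intensity with signal-to-noise per printed feature.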 The following applies: higher = more signal; small-molecule microarray, probe aWnt5a, fluorescence unless noted.
Assay [17] can be described thus: small-molecule microarray binders of probe aShh, primary screen, biochemical, biotinylated probe, 635/667 nm fluorescence (AID 1114).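 Also: probe is biotin-labelled aShh protein from a stem cell growth factor screen; measures binding of labelled protein to compounds printed on the slide; score merges feature fluorescence at 667 nm with signal-to-noise.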 The following applies: higher = more signal; small-molecule microarray, probe aShh, fluorescence unless noted.
Assay [18] is described as follows: small-molecule microarray binders of probe aNog, primary screen, biochemical, biotinylated probe, 635/667 nm fluorescence (AID 1115).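 Also: probe is biotinylated aNog protein used at 0.15 µg/mL for 1 h at 4 C; z-score combines 667 nm fluorescence of each spot with its signal to noise.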 To be noted: higher = more signal; small-molecule microarray, probe aNog, fluorescence unless noted.
The target of assay [19] is Torsin-1A-interacting protein 1 (Homo sapiens) (UniProt Q5JTV8). Description: LAP1 binders from COS7 cell lysate, primary screen, small-molecule microarray, 635/667 nm fluorescence (AID 1116). The following applies: COS7-hLAP1 lysate binding, 635 nm fluorescence, higher = more signal.
Chain of Torsin-1A-interacting protein 1 (Homo sapiens) (Q5JTV8 whole entry, looked up): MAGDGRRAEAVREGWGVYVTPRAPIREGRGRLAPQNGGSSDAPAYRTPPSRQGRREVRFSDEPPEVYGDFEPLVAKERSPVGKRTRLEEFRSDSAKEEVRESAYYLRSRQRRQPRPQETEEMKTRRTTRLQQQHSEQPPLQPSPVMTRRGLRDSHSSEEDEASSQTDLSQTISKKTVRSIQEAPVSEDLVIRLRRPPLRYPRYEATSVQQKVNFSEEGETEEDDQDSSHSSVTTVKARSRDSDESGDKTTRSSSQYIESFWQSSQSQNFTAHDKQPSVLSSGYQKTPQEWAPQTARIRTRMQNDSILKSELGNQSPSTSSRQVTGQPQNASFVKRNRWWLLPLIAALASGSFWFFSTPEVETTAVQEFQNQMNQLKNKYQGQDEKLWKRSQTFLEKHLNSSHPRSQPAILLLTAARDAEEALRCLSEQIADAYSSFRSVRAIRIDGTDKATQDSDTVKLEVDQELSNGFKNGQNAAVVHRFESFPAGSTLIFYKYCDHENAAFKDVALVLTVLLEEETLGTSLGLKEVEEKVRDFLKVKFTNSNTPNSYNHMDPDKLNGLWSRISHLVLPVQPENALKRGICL
Assay [20] concerns the target Alpha-bungarotoxin (Bungarus multicinctus) (UniProt P60615). Description: alpha-bungarotoxin binders on microarray, profiling panel, artefact control for SMM control protein annotation, biochemical, small-molecule microarray, Alexa647 label, 635/667 nm fluorescence (AID 1117). The following applies: alpha-BTX-A647 binding fluorescence, higher = more signal.

Values joined by “and” are separate entries in the source; they are usually repeats but may differ in a detail not shown here. Equal values may be shown once. Active and inactive are the calls of the source.

Chain of Fibroblast growth factor 10 (Homo sapiens) (O15520 whole entry, looked up): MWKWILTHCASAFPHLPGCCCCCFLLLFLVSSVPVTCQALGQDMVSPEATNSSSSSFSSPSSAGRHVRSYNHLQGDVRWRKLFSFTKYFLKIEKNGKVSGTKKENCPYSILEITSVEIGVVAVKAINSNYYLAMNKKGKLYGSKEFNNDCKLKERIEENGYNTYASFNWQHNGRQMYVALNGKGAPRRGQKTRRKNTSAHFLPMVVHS
Chain of Left-right determination factor 2 (Homo sapiens) (O00292 whole entry, looked up): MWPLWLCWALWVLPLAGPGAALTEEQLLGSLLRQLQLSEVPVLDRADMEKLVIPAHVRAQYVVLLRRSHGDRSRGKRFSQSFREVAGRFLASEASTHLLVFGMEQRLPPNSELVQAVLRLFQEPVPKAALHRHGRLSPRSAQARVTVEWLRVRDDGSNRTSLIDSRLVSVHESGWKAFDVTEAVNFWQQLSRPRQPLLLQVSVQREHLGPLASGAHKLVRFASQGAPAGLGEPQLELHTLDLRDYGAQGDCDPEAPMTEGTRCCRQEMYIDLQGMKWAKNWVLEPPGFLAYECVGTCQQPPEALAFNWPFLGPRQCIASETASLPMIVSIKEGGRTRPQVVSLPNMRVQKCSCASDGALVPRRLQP
Chain of Alpha-bungarotoxin (Bungarus multicinctus) (P60615 whole entry, looked up): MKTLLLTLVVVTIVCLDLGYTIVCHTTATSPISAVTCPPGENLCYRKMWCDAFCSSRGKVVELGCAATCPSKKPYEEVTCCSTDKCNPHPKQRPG

With `COC(=O)NCC=Cc1nc(CCC=CC(=O)O[C@H]2CC3CC(=O)O[C@@H](C=CCC(C)C)C[C@@H]4CC[C@H](C)[C@@H](C[C@@H](OC)C[C@H](C2)O3)O4)co1`, the composite z-score in assay [1] is -0.466; in assay [2], -0.445; in assay [3] it was -0.42; in [5] it was -0.512; in assay [6], -1.21; in assay [7], -0.633. For the same compound, the composite z-score in assay [8] is -0.65; in assay [9] it was -0.447; in [10] it was 0.846; in assay [11], -1.78; in assay [13], -0.107; in assay [14], -0.421. Moreover, the composite z-score in assay [15] was -0.409; in assay [16] it was -0.179; in [17] it was -0.345; in assay [18], -0.0784; in assay [19], 0.231; in assay [20], -0.684. Besides, the results for the z-score in assay [4] and in assay [12] were 0.659 (inactive) and -3.46, respectively.

Turning to `C=C(CC1(CNP(=O)(c2ccccc2)c2ccccc2)CC1)c1ccccc1`, the composite z-score was 1.34 in assay [1]; 0.19 in [2]; 0.752 in assay [3]; 0.213 in assay [5]; -0.383 in [6]; 0.187 in assay [7]. For the same compound, the composite z-score is -0.77 in assay [8]; -0.542 in assay [9]; 1.16 in assay [10]; -0.872 in assay [11]; 0.165 in assay [13]; 1.22 in assay [14]. In addition, the composite z-score is 0.442 in assay [15]; 0.0597 in assay [16]; -0.273 in assay [17]; 1.01 in assay [18]; 0.836 in assay [19]; -0.108 in assay [20]. The z-score in [4] was -0.937 (inactive); in assay [12], -1.

For `COC(=O)[C@@]1(Cc2ccccc2)[C@H]2c3cc(C(=O)N(C)C)[nH]c3C[C@H]2CN1C(=O)c1ccccc1`, the composite z-score was 0.45 in assay [1]; 0.425 in assay [2]; 0.709 in assay [3]; -0.36 in [5]; -1.15 in assay [6]; -0.649 in assay [7]. The composite z-score in assay [8] was -1.32; in assay [9], -1.06; in [10], 1.02; in assay [11], -0.452; in assay [13], -0.476; in assay [14], 0.157. Further, the composite z-score in assay [15] was 0.136; in assay [16], 0.0037; in assay [17], 0.333; in [18], 0.629; in assay [19], 0.533; in assay [20] it was -0.0856. Moreover, the z-score in [4] is 0.454 (inactive); in assay [12], -0.454.

With `C=C(CC1(C(C)NP(=O)(c2ccccc2)c2ccccc2)CC1)c1ccccc1` (stereo not given), the composite z-score was 0.742 in assay [1]; 0.364 in [2]; 0.803 in [3]; 0.623 in [5]; 0.0363 in assay [6]; -0.636 in [7]. Besides, the composite z-score in assay [8] is -0.0868; in [9], -0.237; in assay [10] it was 0.853; in assay [11], 1.48; in [13], -0.867; in assay [14], 0.962. Also, the composite z-score in assay [15] turned out to be 0.945; in [16], 0.23; in assay [17], 0.128; in assay [18], 0.804; in [19] it was 1.32; in assay [20] it was 0.468. Further, the z-score in assay [4] is -4.59 (inactive); in assay [12] it was -1.52.

Regarding `CCCc1cc2c(n1Cc1cccc(Cl)c1)C(C)C1CN(C(=O)c3ccccc3)C(C)(C(=O)OC)C21` (stereo not given), the composite z-score was 0.922 in assay [1]; 1.37 in assay [2]; 1.54 in assay [3]; 0.368 in assay [5]; 0.146 in assay [6]; -0.458 in assay [7]. The composite z-score in assay [8] is -0.0989; in assay [9], -1.61; in assay [10] it was 1.24; in assay [11], 0.226; in assay [13], -0.587; in assay [14], 2.18. Moreover, the composite z-score in [15] is 1.37; in [16] it was -0.0445; in assay [17] it was 0.261; in assay [18] it was 1.71; in assay [19], 2.22; in assay [20], 0.818. Further, the z-score was -3.44 (inactive) in [4] and -2.24 in assay [12].

Take `CC1N(P(=O)(c2ccccc2)c2ccccc2)CC(O)(c2ccccc2)CC12CC2` (stereo not given): the composite z-score in [1] is 0.639 and 0.752; in [2] it was -0.135 and 1; in [3], 0.938 and 1.14; in assay [5] it was -0.115 and 0.145; in assay [6], -0.0785 and -0.283; in assay [7], -0.678 and 0.158. Further, the composite z-score is -1.67 and -0.931 in assay [8]; -0.657 and -0.814 in assay [9]; 0.388 and 1.1 in assay [10]; 1.36 and 0.0155 in [11]; -1.22 and 0.326 in assay [13]; -0.0346 and 1.63 in [14]. The composite z-score in [15] is 0.595 and 1.02; in [16] it was 0.151 and -0.131; in [17], 0.535 and 0.377; in assay [18] it was 0.915 and 1.68; in assay [19] it was 1.23 and 1.28; in [20] it was -0.914 and -0.0679. In addition, the z-score in [4] is 0.255 (inactive) and -4.15 (inactive); in assay [12], -0.421 and -1.5.

In the case of `c1ccc(-c2cc3c(nc2-c2ccccc2)CCNC3)cc1`, the composite z-score in assay [1] was 0.035; in assay [2] it was -0.193; in [3], -0.165; in assay [5], -0.757; in [6] it was -0.598; in [7], -0.0212. The composite z-score in [8] is -0.419; in assay [9], -0.419; in assay [10], 1.09; in assay [11], -0.903; in assay [13], 0.0196; in assay [14], -0.198. Moreover, the composite z-score is -0.0533 in assay [15]; -0.184 in [16]; -0.0626 in assay [17]; 0.0459 in [18]; -0.19 in [19]; 0.913 in [20]. The z-score in assay [4] was -0.326 (inactive); in assay [12] it was -1.32.

Consider `CCCc1cc2c(n1Cc1ccco1)C(C)C1CN(C(=O)c3ccccc3)C(C)(C(=O)OC)C21` (stereo not given), for which the composite z-score amounted to 1.16 in assay [1]; 1.6 in assay [2]; 1.52 in [3]; 0.505 in assay [5]; 1.02 in assay [6]; 0.437 in assay [7]. Besides, the composite z-score in [8] was 0.715; in [9] it was 0.512; in [10], 1.57; in [11], 0.0223; in assay [13] it was 0.392; in [14] it was 1.9. For the same compound, the composite z-score in assay [15] stood at 0.425; in assay [16], 0.117; in assay [17] it was 0.239; in [18] it was 1.65; in assay [19], 1.4; in assay [20], 0.899. In addition, the z-score in assay [4] was 1.76 (inactive); in assay [12], -1.28.

These data come from PubChem BioAssay.
